# Experimental data taken from the supplement of paper PMC10011410.
# ± gives the standard deviation of the averaged measurements.
# System: AmpC beta-lactamase (E. coli)
# Test: AmpC inhibition relative to DMSO; higher = more inhibition
# Summary of the method: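 Percent inhibition was calculated against solvent-only wells. Each value is the mean of four technical replicates, taken from rates read as absorbance at 482 nm over 5 min after nitrocefin addition and background-subtracted against enzyme-free wells. Before nitrocefin went in, compounds (4, 11, 33 and 100 μM) sat with 5 nM E. coli AmpC β-lactamase for 5 min at RT in 50 mM sodium phosphate, pH 7.0, 1.0% DMSO, with or without 0.01% Triton X-100.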
# [1] = 4 µM, detergent: 0.01% Triton X-100
# [2] = 11 µM, detergent: 0.01% Triton X-100
# [3] = 33 µM, detergent: 0.01% Triton X-100
# [4] = 100 µM, detergent: 0.01% Triton X-100
# [5] = 100 µM, detergent: no detergent
compound,measurement,setting,value
CCCCCCCCCCCCCCCc1cccc(O)c1C(=O)O,AmpC inhibition,[1],6.97 ± 5.3%
same,AmpC inhibition,"4 µM, detergent: no detergent",25.7 ± 18%
same,AmpC inhibition,[2],6.87 ± 8.5%
same,AmpC inhibition,"11 µM, detergent: no detergent",97.15 ± 0.48%
same,AmpC inhibition,[3],5.05 ± 6.1%
same,AmpC inhibition,"33 µM, detergent: no detergent",100 ± 3.9%
same,AmpC inhibition,[4],7.84 ± 4%
same,AmpC inhibition,[5],99.49 ± 0.71%
O=C(OCC)/C(C(OCC)=O)=C\CCCCCCCCCCCCCC,AmpC inhibition,[1],5.31 ± 3.4%
same,AmpC inhibition,"4 µM, detergent: no detergent",-0.349 ± 2.3%
same,AmpC inhibition,[2],1.25 ± 19%
same,AmpC inhibition,"11 µM, detergent: no detergent",41.5 ± 10%
same,AmpC inhibition,[3],6.47 ± 3.7%
same,AmpC inhibition,"33 µM, detergent: no detergent",50.3 ± 16%
same,AmpC inhibition,[4],1.39 ± 4.3%
same,AmpC inhibition,[5],86.8 ± 6.6%
CC(Cc1ccc(O)c(O)c1)C(C)Cc1ccc(O)c(O)c1 (centres undefined),AmpC inhibition,[1],0.262 ± 1.6%
same,AmpC inhibition,"4 µM, detergent: no detergent",2.98 ± 9.9%
same,AmpC inhibition,[2],-1.09 ± 14%
same,AmpC inhibition,"11 µM, detergent: no detergent",23.2 ± 4%
same,AmpC inhibition,[3],1.16 ± 12%
same,AmpC inhibition,"33 µM, detergent: no detergent",47.4 ± 7.5%
same,AmpC inhibition,[4],-4.88 ± 5.5%
same,AmpC inhibition,[5],86 ± 2.8%
COc1cc(/C=C/c2cc(/C=C/c3ccc(O)c(OC)c3)n(-c3ccc(C(=O)[O-])cc3)n2)ccc1O.[Na+],AmpC inhibition,[1],1.31 ± 3%
same,AmpC inhibition,"4 µM, detergent: no detergent",-4.8 ± 14%
same,AmpC inhibition,[2],2.98 ± 1.9%
same,AmpC inhibition,"11 µM, detergent: no detergent",-29.6 ± 5.8%
same,AmpC inhibition,[3],4.87 ± 2.2%
same,AmpC inhibition,"33 µM, detergent: no detergent",-38.3 ± 23%
same,AmpC inhibition,[4],2.96 ± 6%
same,AmpC inhibition,[5],-2.93 ± 15%
CNC(=O)Nc1ccc2c(c1)CC[C@@]21OC(=O)N(CC(=O)N(Cc2ccc(F)cc2)[C@@H](C)C(F)(F)F)C1=O,AmpC inhibition,[1],5.14 ± 2.9%
same,AmpC inhibition,"4 µM, detergent: no detergent",-1.32 ± 9.8%
same,AmpC inhibition,[2],5.67 ± 2.5%
same,AmpC inhibition,"11 µM, detergent: no detergent",5.86 ± 3.8%
same,AmpC inhibition,[3],-0.581 ± 4.1%
same,AmpC inhibition,"33 µM, detergent: no detergent",-6.17 ± 3.8%
same,AmpC inhibition,[4],-3 ± 2.8%
same,AmpC inhibition,[5],-3.55 ± 4.8%
CCCCCCCc1ccc(CCc2cccc(O)c2C(=O)O)cc1,AmpC inhibition,[1],1.37 ± 5%
same,AmpC inhibition,"4 µM, detergent: no detergent",-4.68 ± 3.5%
same,AmpC inhibition,[2],8.12 ± 2.9%
same,AmpC inhibition,"11 µM, detergent: no detergent",61 ± 10%
same,AmpC inhibition,[3],9.04 ± 3.8%
same,AmpC inhibition,"33 µM, detergent: no detergent",97.2 ± 1.9%
same,AmpC inhibition,[4],8.27 ± 3.7%
same,AmpC inhibition,[5],99.4 ± 1.4%
ClC1=CC=C(C2=CSC(N/N=C3CCCC/3)=N2)C=C1,AmpC inhibition,[1],5.11 ± 3.4%
same,AmpC inhibition,"4 µM, detergent: no detergent",11.8 ± 4.8%
same,AmpC inhibition,[2],4.35 ± 2.1%
same,AmpC inhibition,"11 µM, detergent: no detergent",6.62 ± 2.3%
same,AmpC inhibition,[3],1.83 ± 7%
same,AmpC inhibition,"33 µM, detergent: no detergent",14.2 ± 9%
same,AmpC inhibition,[4],7.09 ± 4.1%
same,AmpC inhibition,[5],1.99 ± 3.6%
C=C(C)[C@@H](CC=C(C)C)C[C@@]12C[C@@H](CC=C(C)C)C(C)(C)[C@@](CC=C(C)C)(C(=O)/C(=C(\O)c3ccc(O)c(O)c3)C1=O)C2=O,AmpC inhibition,[1],13.6 ± 17%
same,AmpC inhibition,"4 µM, detergent: no detergent",0.481 ± 8.4%
same,AmpC inhibition,[2],-2 ± 19%
same,AmpC inhibition,"11 µM, detergent: no detergent",17.9 ± 7.4%
same,AmpC inhibition,[3],5.26 ± 8.2%
same,AmpC inhibition,"33 µM, detergent: no detergent",63 ± 4.7%
same,AmpC inhibition,[4],-8.29 ± 6.4%
same,AmpC inhibition,[5],97.95 ± 0.64%
c1cc(SSc2ccns2)sn1,AmpC inhibition,[1],7.81 ± 8.7%
same,AmpC inhibition,"4 µM, detergent: no detergent",-0.684 ± 6.7%
same,AmpC inhibition,[2],6.83 ± 7.1%
same,AmpC inhibition,"11 µM, detergent: no detergent",5.01 ± 6.3%
same,AmpC inhibition,[3],7.13 ± 7.9%
same,AmpC inhibition,"33 µM, detergent: no detergent",3.34 ± 12%
same,AmpC inhibition,[4],9.28 ± 4%
same,AmpC inhibition,[5],11 ± 4.2%
O=C1C(Cl)=C(NCCN2CCOCC2)C(=O)c2ncccc21,AmpC inhibition,[1],8.96 ± 3%
same,AmpC inhibition,"4 µM, detergent: no detergent",0.538 ± 7%
same,AmpC inhibition,[2],5.66 ± 0.9%
same,AmpC inhibition,"11 µM, detergent: no detergent",0.224 ± 2.9%
same,AmpC inhibition,[3],5.99 ± 7.4%
same,AmpC inhibition,"33 µM, detergent: no detergent",-1.42 ± 2.1%
same,AmpC inhibition,[4],6.05 ± 2%
same,AmpC inhibition,[5],-4.13 ± 5.6%
C=C1C(=O)O[C@H](CCC)[C@H]1C(=O)O,AmpC inhibition,[1],0.817 ± 3%
same,AmpC inhibition,"4 µM, detergent: no detergent",2.33 ± 5.5%
same,AmpC inhibition,[2],3.75 ± 2.7%
same,AmpC inhibition,"11 µM, detergent: no detergent",-0.423 ± 6.2%
same,AmpC inhibition,[3],0.478 ± 2.6%
same,AmpC inhibition,"33 µM, detergent: no detergent",-0.772 ± 6.7%
same,AmpC inhibition,[4],2.9 ± 2%
same,AmpC inhibition,[5],0.697 ± 4.5%
CCCCCOc1ccc(/C=C\c2cccc(O)c2C(=O)O)cc1,AmpC inhibition,[1],-1.02 ± 4.7%
same,AmpC inhibition,"4 µM, detergent: no detergent",-1.47 ± 3.3%
same,AmpC inhibition,[2],7.71 ± 5.1%
same,AmpC inhibition,"11 µM, detergent: no detergent",27.2 ± 7.2%
same,AmpC inhibition,[3],5.08 ± 5.7%
same,AmpC inhibition,"33 µM, detergent: no detergent",69 ± 16%
same,AmpC inhibition,[4],14 ± 3%
same,AmpC inhibition,[5],99.2 ± 1.4%
Cc1cc(-c2ccccc2)cc(C(=O)NNS(=O)(=O)c2ccccc2)c1F,AmpC inhibition,[1],10.3 ± 2.6%
same,AmpC inhibition,"4 µM, detergent: no detergent",7.83 ± 8%
same,AmpC inhibition,[2],6.24 ± 2.3%
same,AmpC inhibition,"11 µM, detergent: no detergent",9.5 ± 7%
same,AmpC inhibition,[3],1.15 ± 3%
same,AmpC inhibition,"33 µM, detergent: no detergent",15 ± 4.6%
same,AmpC inhibition,[4],8.19 ± 9.7%
same,AmpC inhibition,[5],53.4 ± 7.8%
